# Experimental data taken from PubChem BioAssay (EPA / NIEHS).
# Results filed as inconclusive are left out. The source made the active and inactive calls. Rule for the calls, unless noted: active = hit-call score of the fitted dose curve at least 0.9, where 1 is the maximum; inactive = score below 0.9.
# Assays:
# [1] = biological target: Glucocorticoid receptor (Homo sapiens) (UniProt P04150); test: ATG_GR_TRANS: Attagene TRANS-FACTORIAL HepG2 Assay for human Glucocorticoid Receptor (GR) (AID 2282978; active = hit-call score of the fitted dose curve at least 0.9, where 1 is the maximum;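 note: activators score as hits since higher reporter transcript over DMSO is fitted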); conditions: HepG2 Attagene TRANS GR reporter, mRNA transcription
# How it was run: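 Fluorescent capillary-electrophoresis quantitation of reporter mRNA is the readout, taken 24 h after dosing human HepG2 cells carrying transiently transfected GAL4-UAS reporter units activated by chimeric NR-GAL4 fusions; activity scored as induction over DMSO.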
# [2] = biological target: Bile acid receptor (Homo sapiens) (UniProt Q96RI1); test: ATG_FXR_TRANS: Attagene TRANS-FACTORIAL HepG2 Assay for Farnesoid X Receptor (FXR) (AID 2282979; active = hit-call score of the fitted dose curve at least 0.9, where 1 is the maximum;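 note: hits raise reporter mRNA above DMSO so AC50 marks FXR activation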); conditions: HepG2 Attagene TRANS FXR-GAL4 reporter transcription
# How it was run: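 Reporter transcripts from transfected HepG2 cells were measured 24 h after dosing, using RT-PCR with capillary electrophoresis of 6-FAM-labelled fragments. The read-out reflects activity of exogenous FXR-Gal4 chimera on GAL4-UAS units, with induction relative to DMSO.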
# [3] = biological target: Oxysterols receptor LXR-alpha (Homo sapiens) (UniProt Q13133); test: ATG_LXRa_TRANS: Attagene TRANS-FACTORIAL HepG2 Assay for human Liver X Receptor alpha (LXRa) (AID 2282980; active = hit-call score of the fitted dose curve at least 0.9, where 1 is the maximum); conditions: HepG2 Attagene TRANS reporter, LXRa transactivation
# How it was run: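 Chemical-induced reporter mRNA measured by RT-PCR with fluorescent labelling and capillary electrophoresis after 24 h dosing of transiently transfected HepG2 cells expressing exogenous NR-Gal4 chimeras; increases scored against DMSO baseline.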
# [4] = biological target: Oxysterols receptor LXR-beta (Homo sapiens) (UniProt P55055); test: ATG_LXRb_TRANS: Attagene TRANS-FACTORIAL HepG2 Assay for human Liver X Receptor beta (LXRb) (AID 2282981; active = hit-call score of the fitted dose curve at least 0.9, where 1 is the maximum); conditions: HepG2 Attagene TRANS GAL4-LXRb reporter, mRNA
# How it was run: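 After 24 h chemical treatment of transfected HepG2 cells carrying exogenous NR-Gal4 chimeras, reporter mRNA was quantified by fluorescent RT-PCR and capillary electrophoresis; activity taken as increase over DMSO controls.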
# [5] = biological target: Hepatocyte nuclear factor 4-alpha (Homo sapiens) (UniProt P41235); test: ATG_HNF4a_TRANS: Attagene TRANS-FACTORIAL HepG2 Assay for human Hepatocyte Nuclear Factor 4 alpha (HNF4a) (AID 2282982; active = hit-call score of the fitted dose curve at least 0.9, where 1 is the maximum); conditions: HepG2 HNF4a transactivation reporter, mRNA readout
# How it was run: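 Activity of an exogenous HNF4a–Gal4 fusion scored as induced GAL4-UAS reporter transcripts after 24 h chemical exposure of transfected human HepG2 cells. Read-out via RT-PCR with 6-FAM labelling and capillary electrophoresis; rise over DMSO baseline.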
# [6] = biological target: Transcriptional activator Myb (Homo sapiens) (UniProt P10242); test: ATG_Myb_CIS: Attagene CIS-FACTORIAL HepG2 Assay for human Myeloblastosis (Myb) Proto-Oncogene Transcription Factor (AID 2282986); conditions: HepG2 Attagene CIS-FACTORIAL Myb reporter transcription; actives raise or lower the signal
# How it was run: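 Reporter transcript levels, quantified by fluorescent RT-PCR and capillary electrophoresis, serve as the read-out. Transfected HepG2 cells carrying cis-promoter reporter units are dosed for 24 hours, and curves are fitted bidirectionally against DMSO controls.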
# [7] = biological target: Nuclear respiratory factor 1 (Homo sapiens) (UniProt Q16656); test: ATG_NRF1_CIS: Attagene CIS-FACTORIAL HepG2 Assay for human Nuclear Respiratory Factor 1 (NRF1) Orphan Gene (AID 2282987); conditions: HepG2 NRF1 cis-element reporter, Attagene multiplex; actives raise or lower the signal
# How it was run: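 Multiplexed cis-reporter assay, HepG2 cells, 24 h treatment. Total RNA → oligo(dT) RT → PCR with reporter-specific primers → 6-FAM primer extension → HpaI cut → CE. Bidirectional fit vs DMSO.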
# [8] = ATG_NFI_CIS: Attagene CIS-FACTORIAL HepG2 Assay for human Nuclear Factor I (NFI) (AID 2282989); conditions: HepG2 cis-regulatory reporter, NFI response element transcription; actives raise or lower the signal
# How it was run: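 Transient MRTU transfection of HepG2 → 24 h chemical dosing → total RNA, oligo(dT) RT → PCR, 6-FAM primer extension, HpaI cut → capillary electrophoresis. Endpoint fitted bidirectionally relative to DMSO.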
# [9] = biological target: Myc proto-oncogene protein (Homo sapiens) (UniProt P01106); test: ATG_Myc_CIS: Attagene CIS-FACTORIAL HepG2 Assay for human Myelocytomatosis (Myc) Proto-Oncogene Transcription Factor (AID 2282990); conditions: HepG2, Attagene cis-reporter transcription factor activity; actives raise or lower the signal
# How it was run: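 Cells of the HepG2 human liver line bear multiple cis-driven reporter transcription units. Reporter mRNA after 24 h exposure is reverse-transcribed, amplified, labelled and resolved by capillary electrophoresis, with gain- or loss-of-signal fitting relative to DMSO.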
# [10] = ATG_NF_kB_CIS: Attagene CIS-FACTORIAL HepG2 Assay for human Nuclear Factor Kappa B (NF-kB) (AID 2282991); conditions: HepG2 Attagene cis-factorial NF-kB reporter mRNA; actives raise or lower the signal
# How it was run: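 Transient MRTU transfection of human HepG2 liver cells → 24 h chemical exposure → total RNA, oligo(dT) RT → PCR, 6-FAM primer extension, HpaI digest 2 h 37 C → CE fragment analysis. Bidirectional fitting, DMSO negative control.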
# [11] = ATG_NRF2_ARE_CIS: Attagene CIS-FACTORIAL HepG2 Assay for human Nuclear Factor Erythroid 2 Related Factor 2 (NFR2) response to Antioxidant Response Elements (ARE) (AID 2282992); conditions: HepG2 Attagene ARE/NRF2 reporter, transcription factor activity; actives raise or lower the signal
# How it was run: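 Endogenous transcription factor activity read out as reporter transcript levels (RT-PCR plus capillary electrophoresis, fluorescence) in transiently transfected HepG2 cells. Measured at 24 h after dosing; gain or loss of signal fitted versus DMSO.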
# [12] = ATG_Oct_MLP_CIS: Attagene CIS-FACTORIAL HepG2 Assay for human Octamer-Binding Transcription Factor (Oct) (AID 2282993); conditions: HepG2 Attagene cis-factorial Oct reporter, mRNA; actives raise or lower the signal
# How it was run: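 Transient MRTU transfection of HepG2 → 24 h compound treatment → RNA isolation, reverse transcription, PCR → 6-FAM primer extension, HpaI digest → capillary electrophoresis. Activity fitted both directions against DMSO.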
# [13] = biological target: Cellular tumor antigen p53 (Homo sapiens) (UniProt P04637); test: ATG_p53_CIS: Attagene CIS-FACTORIAL HepG2 Assay for human p53 Transcription Factor (AID 2282994); conditions: HepG2 p53 cis-element reporter, Attagene mRNA; actives raise or lower the signal
# How it was run: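 Endogenous p53 activity read in transiently transfected HepG2 from a cis-element-driven reporter transcript after 24 h exposure. RNA reverse-transcribed, PCR-amplified, fluorescently labelled and sized by capillary electrophoresis; gain or loss fitted against DMSO baseline.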
# [14] = BSK_3C_uPAR: BioMAP Diversity Plus: 3C Assay for Urokinase-type plasminogen activator receptor (uPAR) Biomarker Activity (AID 2282998); conditions: BioMAP 3C HUVEC, uPAR biomarker ELISA; actives raise or lower the signal
# How it was run: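 ELISA readout of uPAR on human vascular endothelium (umbilical vein primary cells), taken 24 h after chemical dosing. Increases and decreases are both fitted relative to DMSO vehicle.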
# [15] = BSK_3C_VCAM1: BioMAP Diversity Plus: 3C Assay for Vascular cell adhesion molecule 1 (VCAM1) Biomarker Activity (AID 2282999); conditions: BioMAP 3C HUVEC, VCAM1 ELISA, cytokine-stimulated; actives raise or lower the signal
# How it was run: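 Activity fitted in both directions relative to DMSO, with ELISA measurement of the surface marker on primary HUVEC (3C) at 24 h post-treatment; parallel SRB staining (0.1% SRB, TCA-fixed, 560 nm) flagged overt cytotoxicity.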
# [16] = BSK_4H_Eotaxin3: BioMAP Diversity Plus: 4H Assay for Eotaxin 3 Biomarker Activity (AID 2283000); conditions: primary human endothelial cells (HUVEC); actives raise or lower the signal;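 for outcome: CCL26 protein level quantified by ELISA in parallel with SRB cytotoxicity check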
# How it was run: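 Human umbilical vein endothelial cells (BSK_4H system) dosed with test chemical; Eotaxin-3 (CCL26) measured by ELISA 24 h after dosing. Bidirectional curve fitting relative to DMSO negative control as baseline.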
# [17] = BSK_3C_TissueFactor: BioMAP Diversity Plus: 3C Assay for Tissue Factor Biomarker Activity (AID 2282997); conditions: BioMAP 3C HUVEC, tissue factor biomarker readout; actives raise or lower the signal
# How it was run: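 Tissue factor on primary human umbilical vein endothelium was read by ELISA 24 h after dosing, gain or loss relative to DMSO. Cytotoxicity ran alongside via SRB (0.1%, TCA-fixed, 560 nm).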
# [18] = ATG_M_32_TRANS: Attagene TRANS-FACTORIAL HepG2 Assay for M32 Transcription Factor (Internal Marker) (AID 2282984; active = hit-call score of the fitted dose curve at least 0.9, where 1 is the maximum); conditions: HepG2 Attagene TRANS M32 internal marker reporter
# How it was run: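 Internal background reporter in transfected HepG2: after 24 h chemical exposure, RNA reverse-transcribed, reporter cDNA amplified, fluorescently labelled and HpaI-cut, then sized by capillary electrophoresis. Gain of signal fitted against DMSO control.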
# Cellular tumor antigen p53 (Homo sapiens), sequence (P04637 whole entry, looked up): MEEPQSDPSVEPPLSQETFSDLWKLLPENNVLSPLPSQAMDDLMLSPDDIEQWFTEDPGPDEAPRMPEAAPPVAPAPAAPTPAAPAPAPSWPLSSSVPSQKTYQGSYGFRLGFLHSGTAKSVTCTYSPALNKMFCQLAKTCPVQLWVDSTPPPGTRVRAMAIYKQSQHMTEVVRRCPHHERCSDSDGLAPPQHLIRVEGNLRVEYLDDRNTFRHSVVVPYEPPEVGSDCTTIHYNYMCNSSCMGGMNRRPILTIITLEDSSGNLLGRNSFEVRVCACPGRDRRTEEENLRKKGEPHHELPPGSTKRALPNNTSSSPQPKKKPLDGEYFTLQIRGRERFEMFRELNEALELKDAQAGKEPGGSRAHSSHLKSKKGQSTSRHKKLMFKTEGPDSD
# Myc proto-oncogene protein (Homo sapiens), sequence (P01106 whole entry, looked up): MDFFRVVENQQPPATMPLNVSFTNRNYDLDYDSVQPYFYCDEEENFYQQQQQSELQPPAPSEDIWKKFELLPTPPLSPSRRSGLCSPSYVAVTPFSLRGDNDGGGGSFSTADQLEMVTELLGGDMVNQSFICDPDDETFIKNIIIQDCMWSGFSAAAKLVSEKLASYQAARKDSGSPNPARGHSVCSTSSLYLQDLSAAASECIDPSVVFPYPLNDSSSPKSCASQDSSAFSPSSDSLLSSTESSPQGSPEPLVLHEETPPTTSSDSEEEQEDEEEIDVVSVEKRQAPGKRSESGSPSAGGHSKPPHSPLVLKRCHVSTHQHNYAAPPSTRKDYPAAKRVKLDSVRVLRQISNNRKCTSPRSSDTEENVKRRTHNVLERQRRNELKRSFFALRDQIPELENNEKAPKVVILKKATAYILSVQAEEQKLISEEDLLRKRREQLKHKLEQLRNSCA
# Nuclear respiratory factor 1 (Homo sapiens), sequence (Q16656 whole entry, looked up): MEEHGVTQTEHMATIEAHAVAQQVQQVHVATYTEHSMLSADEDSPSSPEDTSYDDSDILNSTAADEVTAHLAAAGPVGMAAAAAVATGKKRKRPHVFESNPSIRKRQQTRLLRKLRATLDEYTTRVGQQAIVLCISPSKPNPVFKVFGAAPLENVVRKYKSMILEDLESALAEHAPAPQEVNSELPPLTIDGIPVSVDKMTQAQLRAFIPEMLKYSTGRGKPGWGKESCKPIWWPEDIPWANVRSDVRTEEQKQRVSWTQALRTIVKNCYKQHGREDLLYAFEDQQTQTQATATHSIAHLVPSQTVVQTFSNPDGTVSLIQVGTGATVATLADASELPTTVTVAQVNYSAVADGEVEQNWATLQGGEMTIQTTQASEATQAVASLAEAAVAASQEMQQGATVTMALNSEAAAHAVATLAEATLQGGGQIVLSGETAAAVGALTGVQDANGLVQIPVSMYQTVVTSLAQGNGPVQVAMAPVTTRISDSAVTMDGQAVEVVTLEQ
# Bile acid receptor (Homo sapiens), sequence (Q96RI1 whole entry, looked up, the tested form may be a part): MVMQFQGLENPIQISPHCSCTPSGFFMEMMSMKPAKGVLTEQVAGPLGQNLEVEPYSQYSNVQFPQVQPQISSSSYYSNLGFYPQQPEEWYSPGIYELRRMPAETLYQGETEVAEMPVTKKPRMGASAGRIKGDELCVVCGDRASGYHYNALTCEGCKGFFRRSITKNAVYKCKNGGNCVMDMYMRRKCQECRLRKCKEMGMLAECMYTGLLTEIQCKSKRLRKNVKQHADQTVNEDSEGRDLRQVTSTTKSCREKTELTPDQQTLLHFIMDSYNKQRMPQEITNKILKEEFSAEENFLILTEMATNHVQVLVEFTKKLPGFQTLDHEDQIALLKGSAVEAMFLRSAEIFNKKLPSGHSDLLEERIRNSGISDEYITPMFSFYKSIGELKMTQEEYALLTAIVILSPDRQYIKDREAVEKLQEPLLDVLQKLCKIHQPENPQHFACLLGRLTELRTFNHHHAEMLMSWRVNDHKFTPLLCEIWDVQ
# Glucocorticoid receptor (Homo sapiens), sequence (P04150 whole entry, looked up, the tested form may be a part): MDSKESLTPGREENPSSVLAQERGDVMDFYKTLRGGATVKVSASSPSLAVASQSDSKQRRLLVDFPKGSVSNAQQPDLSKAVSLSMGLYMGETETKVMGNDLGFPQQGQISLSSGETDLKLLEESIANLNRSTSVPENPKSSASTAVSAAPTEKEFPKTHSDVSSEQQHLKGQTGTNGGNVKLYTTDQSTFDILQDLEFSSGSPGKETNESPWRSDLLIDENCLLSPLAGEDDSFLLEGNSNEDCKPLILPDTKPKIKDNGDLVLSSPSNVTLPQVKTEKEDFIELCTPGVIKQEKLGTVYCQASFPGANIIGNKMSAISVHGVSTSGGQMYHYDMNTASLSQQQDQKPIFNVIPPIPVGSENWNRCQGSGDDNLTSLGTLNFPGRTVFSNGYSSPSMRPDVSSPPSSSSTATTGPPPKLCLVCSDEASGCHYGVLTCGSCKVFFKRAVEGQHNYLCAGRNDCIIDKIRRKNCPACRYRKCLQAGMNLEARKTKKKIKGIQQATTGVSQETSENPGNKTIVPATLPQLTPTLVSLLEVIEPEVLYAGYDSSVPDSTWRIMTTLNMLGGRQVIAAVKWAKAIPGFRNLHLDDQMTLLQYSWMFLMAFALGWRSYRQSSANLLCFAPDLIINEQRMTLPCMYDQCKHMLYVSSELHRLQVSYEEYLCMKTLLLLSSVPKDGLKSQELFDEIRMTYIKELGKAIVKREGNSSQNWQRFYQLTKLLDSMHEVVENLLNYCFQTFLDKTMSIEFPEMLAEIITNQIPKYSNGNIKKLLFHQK
# Transcriptional activator Myb (Homo sapiens), sequence (P10242 whole entry, looked up): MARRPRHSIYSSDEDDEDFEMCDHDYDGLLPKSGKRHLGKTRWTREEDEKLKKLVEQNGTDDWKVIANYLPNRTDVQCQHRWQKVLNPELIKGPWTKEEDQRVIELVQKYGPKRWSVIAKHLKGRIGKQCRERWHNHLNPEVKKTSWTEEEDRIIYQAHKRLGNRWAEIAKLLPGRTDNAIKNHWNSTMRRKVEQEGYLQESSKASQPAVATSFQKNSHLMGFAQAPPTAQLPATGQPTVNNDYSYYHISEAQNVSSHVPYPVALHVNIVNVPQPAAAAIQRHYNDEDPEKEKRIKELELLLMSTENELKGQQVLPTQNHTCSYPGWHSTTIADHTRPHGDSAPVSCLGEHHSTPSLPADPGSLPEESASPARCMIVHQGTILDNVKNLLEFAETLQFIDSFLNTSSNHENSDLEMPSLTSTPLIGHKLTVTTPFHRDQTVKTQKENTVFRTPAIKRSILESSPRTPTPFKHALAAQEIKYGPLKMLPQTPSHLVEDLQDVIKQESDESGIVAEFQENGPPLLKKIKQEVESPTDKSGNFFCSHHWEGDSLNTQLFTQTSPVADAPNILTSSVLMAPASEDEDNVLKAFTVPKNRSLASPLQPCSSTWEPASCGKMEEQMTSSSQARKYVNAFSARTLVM
# Oxysterols receptor LXR-beta (Homo sapiens), sequence (P55055 whole entry, looked up, the tested form may be a part): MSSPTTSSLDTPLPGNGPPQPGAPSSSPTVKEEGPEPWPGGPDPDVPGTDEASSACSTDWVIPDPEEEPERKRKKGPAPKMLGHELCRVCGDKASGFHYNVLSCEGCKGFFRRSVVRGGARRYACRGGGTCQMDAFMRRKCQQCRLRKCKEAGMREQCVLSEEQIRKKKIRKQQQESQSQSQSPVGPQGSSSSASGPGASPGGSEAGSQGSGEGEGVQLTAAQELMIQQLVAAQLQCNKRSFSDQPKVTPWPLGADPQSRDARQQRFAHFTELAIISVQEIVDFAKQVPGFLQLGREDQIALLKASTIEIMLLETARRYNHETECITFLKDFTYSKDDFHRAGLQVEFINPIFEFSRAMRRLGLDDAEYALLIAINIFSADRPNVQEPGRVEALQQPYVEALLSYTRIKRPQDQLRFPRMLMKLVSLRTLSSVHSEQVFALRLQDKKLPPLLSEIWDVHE
# Oxysterols receptor LXR-alpha (Homo sapiens), sequence (Q13133 whole entry, looked up, the tested form may be a part): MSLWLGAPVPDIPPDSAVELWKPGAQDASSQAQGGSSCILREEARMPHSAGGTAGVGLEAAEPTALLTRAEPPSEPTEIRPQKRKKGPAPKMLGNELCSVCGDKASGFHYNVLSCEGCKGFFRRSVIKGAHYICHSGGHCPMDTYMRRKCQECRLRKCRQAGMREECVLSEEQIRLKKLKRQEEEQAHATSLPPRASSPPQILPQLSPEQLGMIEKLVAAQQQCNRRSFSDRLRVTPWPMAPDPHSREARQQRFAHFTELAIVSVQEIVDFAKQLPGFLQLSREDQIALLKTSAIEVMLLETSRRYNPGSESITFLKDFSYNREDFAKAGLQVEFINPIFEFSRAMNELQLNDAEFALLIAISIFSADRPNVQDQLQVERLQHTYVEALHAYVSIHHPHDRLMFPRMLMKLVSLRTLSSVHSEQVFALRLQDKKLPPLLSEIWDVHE
# Hepatocyte nuclear factor 4-alpha (Homo sapiens), sequence (P41235 whole entry, looked up, the tested form may be a part): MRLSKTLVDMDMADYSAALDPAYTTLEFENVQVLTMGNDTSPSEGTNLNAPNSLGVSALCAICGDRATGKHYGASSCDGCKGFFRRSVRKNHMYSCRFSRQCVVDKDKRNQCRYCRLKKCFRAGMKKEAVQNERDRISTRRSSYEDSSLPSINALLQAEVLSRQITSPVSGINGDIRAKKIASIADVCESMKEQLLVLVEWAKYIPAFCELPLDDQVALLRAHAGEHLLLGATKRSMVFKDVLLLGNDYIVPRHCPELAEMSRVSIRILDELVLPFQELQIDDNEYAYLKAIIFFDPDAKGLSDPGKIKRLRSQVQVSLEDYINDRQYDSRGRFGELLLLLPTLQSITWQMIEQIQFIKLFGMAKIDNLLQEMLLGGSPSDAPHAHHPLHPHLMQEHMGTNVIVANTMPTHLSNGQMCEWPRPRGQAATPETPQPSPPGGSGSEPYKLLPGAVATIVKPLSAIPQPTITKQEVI
structure (smiles),measurement,setting,value
COc1ccc2cc(S(=O)(=O)N[C@H](CC(=O)N[C@H](Cc3ccc(CN4[C@H](C)CCC[C@@H]4C)cc3)C(=O)N(C)C(C)C)c3ccc4c(c3)OCO4)ccc2c1,outcome,[1],inactive
same,outcome,[2],inactive
same,outcome,[3],inactive
same,outcome,[4],inactive
same,outcome,[5],inactive
same,outcome,[6],inactive
same,outcome,[7],inactive
same,outcome,[8],inactive
same,outcome,[9],inactive
same,outcome,[10],inactive
same,AC50,[11],11 µM (active)
same,AC50,[12],11 µM (active)
same,AC50,[13],11 µM (active)
same,AC50,[14],19.1 µM (active)
same,AC50,[15],16.4 µM (active)
same,AC50,[16],11.3 µM (active)
Cc1cc(F)ccc1-c1cc(N2CC[C@@H](O)[C@H]2CO)ncc1N(C)C(=O)C(C)(C)c1cc(C(F)(F)F)cc(C(F)(F)F)c1,outcome,[1],inactive
same,outcome,[2],inactive
same,outcome,[4],inactive
same,outcome,[6],inactive
same,outcome,[7],inactive
same,outcome,[8],inactive
same,outcome,[9],inactive
same,outcome,[10],inactive
same,outcome,[11],inactive
same,outcome,[12],inactive
same,outcome,[13],inactive
same,AC50,[17],12.4 µM (active)
same,AC50,[14],9.24 µM (active)
same,AC50,[15],11.8 µM (active)
same,AC50,[16],12.5 µM (active)
COc1cccc([C@H](O)C2CCN(CCc3ccc(F)cc3)CC2)c1OC,outcome,[1],inactive
same,outcome,[2],inactive
same,outcome,[18],inactive
same,outcome,[6],inactive
same,outcome,[7],inactive
same,outcome,[8],inactive
same,outcome,[9],inactive
same,outcome,[10],inactive
same,AC50,[11],140 µM (active)
same,AC50,[12],157 µM (active)
same,AC50,[13],100 µM (active)
same,outcome,[14],inactive
same,outcome,[15],inactive
same,outcome,[16],inactive
